# High-throughput results as filed in PubChem.
# FBW7 activator: FBW7 E3 ligase activators, primary screen, biochemical, AlphaScreen, human; AID 1259310, 2017; F-box/WD repeat-containing protein 7 (Homo sapiens), Q969H0; AlphaScreen FBW7–phospho-cyclin E peptide binding, activator screen; normalized activity (activation), % at 26.1 µM; 0.13% of 650,000 active; in the data active = normalized activity above about 1.9%;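 note: purified mutant Fbw7 with reduced substrate affinity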
# GPR151 ag: activators of human GPR151, primary screen, cell-based, PathHunter beta-arrestin, luminescence. G-protein coupled receptor 151 (Homo sapiens), Q8TDV0. PathHunter beta-arrestin GPR151 cells. activation, % at 11.2 µM. 1% of 650,000 active; in the data active = activation above about 4.9%;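 note: 0% = median of compound wells and 100% = cells with positive control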
# Target sequence (Q8TDV0 whole entry, looked up): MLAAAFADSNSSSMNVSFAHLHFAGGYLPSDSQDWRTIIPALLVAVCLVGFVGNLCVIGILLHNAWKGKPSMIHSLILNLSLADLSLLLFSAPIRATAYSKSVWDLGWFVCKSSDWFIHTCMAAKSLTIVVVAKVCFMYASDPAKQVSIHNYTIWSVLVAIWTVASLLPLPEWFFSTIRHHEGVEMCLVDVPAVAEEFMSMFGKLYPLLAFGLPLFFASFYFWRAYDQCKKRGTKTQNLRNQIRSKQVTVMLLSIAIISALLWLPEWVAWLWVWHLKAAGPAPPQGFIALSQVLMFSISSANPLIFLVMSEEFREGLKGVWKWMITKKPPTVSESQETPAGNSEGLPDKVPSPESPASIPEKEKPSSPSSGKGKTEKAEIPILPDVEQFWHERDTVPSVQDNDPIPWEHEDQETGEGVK
# MITF inh: MITF inhibitors, primary screen, biochemical, AlphaScreen, human | Microphthalmia-associated transcription factor (Homo sapiens), O75030 | AlphaScreen MITF homodimerization, bead proximity signal | inhibition, % at 2.6 µM | 0.91% of 650,000 active | AID 1259374, 2018; in the data active = inhibition above about 50%;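 note: 0% = vehicle wells with protein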
# TEAD-YAP inh: TEAD-YAP interaction inhibition, primary screen, TEAD-YAP interaction inhibitor project, luminescence, HEK-TIYL cells. TEAD-Gal4/YAP UAS-luciferase luminescence. inhibition, % at 9.12 µM. 1.4% of 640,000 active. AID 1259422, 2018; in the data active = inhibition above about 32%;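 note: 0% = median of test compound wells and 100% = reference inhibitor wells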
# GPR151 confirm: GPR151 activators, triplicate retest, confirmation, cell-based, PathHunter beta-arrestin, luminescence; shares compounds with GPR151 ag; GPR151 PathHunter beta-arrestin cells, 90 min; % of EA-reagent control over plate median; activation, % at 11.2 µM; 6,700 tested, under 10 active;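 active = mean percent activation across replicates above the confirmation screen cutoff of 4.91%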
# GPR119 counter: GPR119 activators in beta-arrestin cells, counter-screen for GPR151 activator project, cell-based, PathHunter beta-arrestin, luminescence, triplicate; 90 min; 0 = compound-well median, 100 = enzyme-acceptor control; AID 1508611, 2020; 0.3% of 6,700 active; shares compounds with GPR151 ag; activation, % at 11.2 µM;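 active = mean percent activation in the counterscreen above 29.09%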;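 note: counterscreen on off-target GPR119 to flag nonselective hits from the GPR151 activator screen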
# * = called active by the depositor; / = no result given; ! = not active in a repeat. Shown are actives, neighbours in structure and some others; about 3.4% of the full set was active somewhere.
SMILES,FBW7 activator,GPR151 ag,MITF inh,TEAD-YAP inh,GPR151 confirm,GPR119 counter
CCOC(=O)Nc1nnc(Cc2ccc(Cl)c(Cl)c2)s1,0,5.8*,15,0,1,-4
CC(C)NC(=O)c1cn(-c2ccc(Cl)cc2)c(=O)c2ccccc12,0,1,-3,0,/,/
C/C(=N\Nc1cc(Cl)nc(C)n1)c1ccc(O)cc1,0,0,21,-13,/,/
CCOC(=O)C1CCN(c2c(NCc3ccc(N(C)C)cc3)c(=O)c2=O)CC1,0,1,5,1,/,/
O=C(CSc1nc2ccccc2c(=O)n1NC(=O)c1ccc(F)cc1)NC1CCCCC1,1,-2,11,17,/,/
OCCN1CCN(C2CCN(Cc3cccc4ccccc34)CC2)CC1,0,7.6*,9,4,1,10
CCC(C(=O)Nc1ccc(S(=O)(=O)N2CCC(C)CC2)cc1)c1ccccc1 (stereo not given),0,5.0*,-17,-2,1,4
Cc1ccc(C(=O)N[C@H]2C[C@H]3C(=O)N[C@@H](CC(C)C)C(=O)N3C2)cc1,0,0,-11,-3,/,/
CCOc1ccc(CN2CCC(N3CCN(Cc4ccccc4)CC3)CC2)cc1,0,1,42,11,/,/
CC1(C)NC(=O)N(c2ccc([N+](=O)[O-])c(C(F)(F)F)c2)C1=O,0,5.5*!,-14,1,1,-3
O=C(O)CC(NC(=O)COc1ccccc1)c1ccccc1 (stereo not given),0,0,-7,3,/,/
CCn1c(=O)c2ccccc2n2c(SCC(N)=O)nnc12,0,6.3*,0,-2,0,5
COc1cccc(CC2(C3CCN(Cc4ccccc4F)CC3)NC(=O)N(C)C2=O)c1 (stereo not given),0,5.0*,1,8,1,4
Cc1nnc(SCC(=O)Nc2ccc3c(c2)OCCO3)n1C,0,-1,10,-15,/,/
COC(=O)c1cn(NC(=O)/C=C/c2ccc(Br)cc2)c(=O)c2ccccc12,0,7.8*,2,-5,0,-5
CC(=O)N1CC(C)Sc2cc(S(=O)(=O)NCc3ccc4c(c3)OCO4)ccc21 (stereo not given),0,5.1*,5,1,1,-4
CC(C)N(C)C(=O)C1CC(=O)c2sc(NC(=O)c3ccccc3)nc2C1 (stereo not given),0,6.4*,11,4,0,10
COc1ccc(OC)c(-c2cc(C(=O)N/N=C/c3c(C)nn(-c4ccccc4)c3C)[nH]n2)c1,0,5.2*,17,1,0,-5
FC(F)(F)c1cccc(NCc2cn3ccccc3n2)c1,0,0,1,-24,/,/
Nc1c(Br)cc2c(c1Br)C(=O)c1ccccc1C2=O,0,-1,-4,-25,/,/
Cc1ccc(S(=O)(=O)N2CCC(c3nc(-c4ccccc4C)no3)CC2)cc1,0,6.2*,13,14,0,-10
Cc1cc(C)cc(C(=O)Nc2ccc3c(c2)CCCN3S(C)(=O)=O)c1,0,7.7*,3,-34,1,12
Cc1ccc(S(=O)(=O)N2CCCC(N3CCOCC3)C2)s1 (stereo not given),0,6.3*,5,-2,0,4
Cc1cc(C)n2c(SCCO)nnc2n1,0,5.6*,8,10,0,-6
COC(=O)c1c(NC(=O)Cn2cnc3sc(C)c(C)c3c2=O)sc2c1CCC2,0,0,10,13,/,/
SMILES,FBW7 activator,GPR151 ag,MITF inh,TEAD-YAP inh,GPR151 confirm,GPR119 counter
O=C(O)c1cccc(OCc2ccccc2)c1,0,-11,8,-30,/,/
COc1ccc(C(=O)O/N=C(\N)c2ccccn2)cc1OC,0,-1,-2,-64,/,/
CC(=O)OC1c2cc(C)ccc2NC(c2ccc(Cl)cc2)C1(C)C (stereo not given),0,1,8,14,/,/
Cc1nc(N(C)c2ccc(C(C)C)cc2)c2c(C)c(C(=O)Nc3ccc(Oc4ccccc4)cc3)sc2n1,1,7.8*,11,-2,1,6
COc1cccc(NC(=O)CCc2nc(-c3cccc(C)c3)no2)c1,0,0,-1,-4,/,/
O=C(Nc1nnc(S(=O)(=O)N2CCc3ccccc32)s1)c1cccs1,0,5.2*,-13,-2,1,3
C=CCOc1ccc(/C=C2/C(=O)NC(=O)N(c3ccc(OCC)cc3)C2=O)cc1OCC,0,7.6*,10,12,1,6
Nc1ccc(NC(=S)NC2CCCCC2)cc1[N+](=O)[O-],-1,1,11,-26,/,/
CN(Cc1c(C(=O)N2CCCC2)nc2sccn12)CC(O)c1ccccc1 (stereo not given),0,5.8*,7,10,1,4
Cc1nc2c(C(=O)NCCc3ccccc3)c[nH]n2c(=O)c1Cl,0,-1,15,0,/,/
COc1cc(-c2nc(Nc3ccccc3Cl)c3ccccc3n2)cc(OC)c1OC,0,0,9,11,/,/
CCOc1ccc2c(-c3cc4ccccc4oc3=O)cc(=O)oc2c1,0,2,1,-1,/,/
COc1cc(SC)ccc1C(=O)Nc1nc2c(s1)C(=O)CC(C)(C)C2,1,-2,13,-22,/,/
CCCN1CCN(C(c2ccc(F)cc2)c2nnnn2CCOC)CC1 (stereo not given),0,-1,-1,-9,/,/
Cc1ccc(N2C(=O)CC(NCCc3ccc(Cl)cc3)C2=O)cc1 (stereo not given),0,6.4*,1,6,1,12
O=C(NC1CC1)c1cnc(Nc2ccc3ncccc3c2)s1,0,6.3*,2,-37,-1,-12
O=C(c1ccc(Cl)cc1)c1cc(NC(=O)c2cc(Br)cc(Br)c2O)ccc1Oc1ccc(Cl)cc1,0,9.6*,-12,1,1,-4
O=C(CNS(=O)(=O)c1ccccc1)Nc1cccc(F)c1,0,6.0*,1,2,0,-3
O=C(COc1ccc(Cl)cc1)Nc1ccc(Cc2ccncc2)cc1,0,5.4*,-5,-1,-1,-13
Cn1c(N)c(S(=O)(=O)Nc2cccc(Cl)c2)c(=O)n(C)c1=O,0,7.7*,3,-2,0,0
